“And” between values parts separate entries of the source, which are not always exact repeats. Equal entries are not always repeated. Results filed as inconclusive are left out. The source made the active and inactive calls. Unless noted, the call rests on the fitted dose curve; in most records, active means well fitted curve in the direction sought with a large enough effect; inconclusive means small, poorly fitted or top-dose-only effect, or another doubt; inactive means no such curve, though single readings can be large; an effect the other way counts as inactive or inconclusive.
Experiments:
[1] = Cell Viability - MRC5 (AID 434; calls by dose curve;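 further: potency means the concentration at half of the fitted maximal effect; cells exposed to compound for 40 hours at 37 °C; potency reflects cytotoxicity seen as loss of intracellular ATP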); conditions: MRC5 lung fibroblast viability, qHTS
Summary of the method: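 AC50 values come from Hill-equation fits of intracellular ATP loss, measured by CellTiter-Glo luminescence. Normal lung fibroblasts (MRC5) had 40 hr compound treatment at 37 C, normalized between DMSO and 100 uM tamoxifen.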

[2] = Cellular Toxicity (caspase-3) HepG2 (AID 654); conditions: HepG2 caspase-3 activation, luminescence; series mostly up to 92.2 µM;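 further: cells exposed to compound for 16 hours before reading; 0% = DMSO alone and 100% = caspase signal from 100 µM tamoxifen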
Summary of the method: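 Luminescent Caspase-Glo 3/7 readout after 16 hr compound exposure of human hepatocellular carcinoma HepG2 cells at 37 °C; qHTS concentration-response, normalized DMSO = 0%, 100 uM tamoxifen = 100%; AC50 by standard Hill equation.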

[3] = Cellular Toxicity (caspase-3) HUV-EC-C (AID 656); conditions: HUV-EC-C cells, caspase-3 activation (apoptosis); series mostly up to 92.2 µM
Summary of the method: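 HUV-EC-C endothelial cells, 1000/well, were pre-incubated 5 hr at 37°C, then exposed to compounds for 16 hr at 37°C. Caspase-Glo 3/7 luminescence was read after 20 min at room temperature. AC50 came from Hill fits, normalized to DMSO and 100 uM tamoxifen.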

[4] = Cellular Toxicity (caspase-3) SHSY5Y (AID 657); conditions: SH-SY5Y caspase-3 activation; series mostly up to 91.7 µM
Summary of the method: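 SH-SY5Y human neuroblastoma cells (1500/well) were treated with compounds for 16 h at 37 °C, then Caspase-Glo 3/7 luminescence was read after 1 h at room temperature. Data normalized to DMSO and 10 uM staurosporine; AC50 from Hill fits.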

[5] = Cellular Toxicity (caspase-3) BJ (AID 658); conditions: BJ fibroblasts, luminescence; Potency: caspase-3 activation; series mostly up to 91.7 µM
Summary of the method: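 Caspase-Glo 3/7 luminescence, read 1 hr after reagent at room temperature, in normal BJ fibroblasts exposed 16 hours at 37 °C. AC50 values from Hill-equation concentration-response, scaled between DMSO basal and 10 uM staurosporine as 100%.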

[6] = Cellular Toxicity (caspase-3) MRC-5 (AID 659); conditions: MRC-5 cells, luminescence, normalized: DMSO 0%, 10 µM staurosporine 100%; series mostly up to 91.7 µM
Summary of the method: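 Luminescent Caspase-Glo 3/7 read-out (1 h, room temperature) after a 16 h, 37 °C compound exposure of MRC-5 lung fibroblasts at 1500 cells/well. Concentration-response AC50 from Hill equation; 0% DMSO, 100% 10 uM staurosporine.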

[7] = Cellular Toxicity (caspase-3) Mesangial (AID 660); conditions: mesangial cells, normalized: DMSO 0%, 100 µM tamoxifen 100%; series mostly up to 91.7 µM;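 further: combined caspase 3 and 7 activity read by Caspase-Glo luminescence; cells exposed to compound for 16 h before the caspase read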
Summary of the method: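 Luminescent Caspase-Glo 3/7 readout (aminoluciferin substrate cleavage, 20 min RT) after 16 h compound exposure at 37 °C of normal human mesangial cells. Signal increase normalized between DMSO basal and 100 uM tamoxifen; Hill-equation AC50.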

[8] = Cellular Toxicity (caspase-3) SK-N-SH (AID 661); conditions: SK-N-SH caspase-3 activation, qHTS, DMSO as zero, staurosporine as full; series mostly up to 91.7 µM
Summary of the method: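 Luminescent Caspase-Glo 3/7 read-out after 16 hr compound exposure of SK-N-SH neuroblastoma cells at 37 °C. Signal increase normalized to DMSO (basal) and 10 uM staurosporine (100%); AC50 from Hill equation fits of qHTS concentration-response data.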

[9] = Cellular Toxicity (caspase-3) H-4-II-E (AID 663); conditions: H-4-II-E rat hepatoma; Potency: caspase-3 activation; series mostly up to 92.2 µM;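 further: cells exposed to compound for 16 hr before readout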
Summary of the method: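 Caspase 3/7 activation measured by luminescent aminoluciferin substrate cleavage after 16 hr compound treatment of H-4-II-E cells in complete medium. Increase normalized between DMSO (basal) and 100 uM tamoxifen (100%); Hill-equation AC50 from concentration-response.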

[10] = Cellular Toxicity (caspase-3) Hek293 (AID 664); conditions: HEK293 caspase-3 activation, DMSO = 0%, 100 µM tamoxifen = 100%; at 92.2 µM (top of the series);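 further: cells exposed to compound for 16 h at 37 °C before readout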
Summary of the method: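 Luminescent Caspase-Glo 3/7 readout (aminoluciferin release) in HEK293 cells after 16 h compound treatment, 37 °C. Normalization: DMSO = basal, 100 uM tamoxifen = 100% stimulation. Concentration-response fitted with standard Hill equation for AC50.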

[11] = Cellular Toxicity (caspase-3) N2a (AID 665); conditions: N2a cells, luminescence, normalized: DMSO 0%, 10 µM staurosporine 100%; series mostly up to 92.2 µM;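 further: compound exposure lasted 16 h at 37 °C before readout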
Summary of the method: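 Luminescent Caspase-Glo 3/7 readout in N2a mouse neuroblastoma cells after 16 h compound exposure at 37 °C. Signal scaled to DMSO (basal) and 10 uM staurosporine (100%). Concentration-response fitted with Hill equation for AC50.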

[12] = Cellular Toxicity (caspase-3) Renal Proximal Tubule (AID 667); conditions: renal proximal tubule cells, primary cells freshly taken from rat; Potency: caspase-3 activation; series mostly up to 91.7 µM;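 further: cells exposed to compound for 16 hours at 37 °C before detection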
Summary of the method: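 Primary rat proximal tubule cells, 1000/well, 5 h plating at 37 °C, then compound 16 h at 37 °C. Caspase-Glo 3/7 reagent, 1 h RT, luminescence. Normalized to DMSO (basal) and 10 uM staurosporine (100%); Hill-fit AC50.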

[13] = MultiTox-Fluor Cytotoxicity Assay - LYMP1-001 - Dead Cells (AID 946); conditions: LYMP1-001 lymphoblastoid cells, dead-cell protease fluorescence; series mostly up to 92.2 µM
Summary of the method: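 Cytotoxicity as increased dead-cell protease fluorescence (bis-AAF-R110, 485/520 nm), read 60 min after MultiTox-Fluor reagent. Human lymphoblastoid line exposed 16 h; Hill-fitted AC50, with DMSO as 0% and 15 uM tetraoctylammonium bromide as 100%.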

[14] = MultiTox-Fluor Cytotoxicity Assay - LYMP1-003 - Live Cells (AID 962); conditions: LYMP1-003 lymphoblastoid cells, MultiTox-Fluor live-cell protease fluorescence; series mostly up to 92.2 µM;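 further: 0% = DMSO only and full loss = 92 µM tetraoctylammonium bromide; cytotoxic hits lower the live-cell protease signal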
Summary of the method: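 Readout: live-cell fluorescence (Ex/Em=405/510) from GF-AFC cleavage after 60 min MultiTox-Fluor reagent at room temperature. Lymphoblastoid LYMP1-003 cells, 16 hr compound treatment, 37 C. Concentration-response fitted to standard Hill equation for AC50.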

[15] = Cell Viability - LYMP1-003 - Assay at 24 hr (AID 963); conditions: LYMP1-003 lymphoblastoid cell viability; series mostly up to 92.2 µM;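 further: plate controls were DMSO only for no effect and tetraoctylammonium bromide positive control for full effect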
Summary of the method: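 CellTiter-Glo luminescence (intracellular ATP) read after 24 hr, 37 C compound exposure of 2500 LYMP1-003 human lymphoblastoid cells/well in complete medium; qHTS concentration series; AC50 via standard Hill equation.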

[16] = qHTS Assay for Identification of Small Molecule Inducers of Hypoxia Response (AID 2120; active means well fitted curve in the direction sought with a large enough effect in the signal ratio, with a control signal flat, not every such curve was filed as active; the % refers to the signal ratio; further: 0% is about no effect); conditions: hypoxia response reporter cells, beta-lactamase ratio readout; series mostly up to 104 µM
Summary of the method: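 Read-out: CCF4 FRET emission ratio 460nm/530nm (excitation 405nm), converted to %Activity, with AC50 fitted across a compound titration. ME-180 cells carried an HRE-driven beta-lactamase reporter; compound exposure 17 h, 37 degrees C.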

[17] = molecular target: Peroxisome proliferator-activated receptor alpha (Homo sapiens) (UniProt Q07869); test: qHTS assay for small molecule agonists of the peroxisome proliferator-activated receptor alpha (PPARalpha) signaling pathway (AID 651778); conditions: PathHunter PPARalpha complementation, chemiluminescence, 6 h; max response: active compounds read high; further: % of control where 0% means no effect
Summary of the method: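 Chemiluminescence from complemented enzyme reported PPARalpha activation in cells after 6 hr of compound treatment at 37 C. The detection reagent was incubated for 60 min at room temperature, and compounds were scored as agonists.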

[18] = qHTS assay for small molecule agonists of the antioxidant response element (ARE) signaling pathway measured by Nrf2-dependant transcriptional activity - cell viability counter screen (AID 720653; active means well fitted curve in the direction sought with a large enough effect in the repeat runs; an effect the other way counts as inactive or inconclusive; further: on the % scale 0 is the no-effect control and ±100 the full control effect); conditions: ARE-bla HepG2 viability, CellTiter-Glo ATP luminescence, 16 h; max response: active compounds read low
Summary of the method: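 Cytotoxicity counter screen: intracellular ATP quantified by CellTiter-Glo luminescence in the same ARE-bla HepG2 plates, after 16 h compound exposure and a 2 h beta-lactamase substrate step.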

[19] = qHTS assay for cell viability of HEK293 cells (AID 743288); conditions: ATP luminescence (CellTiter-Glo), 18 h; max response: active compounds read low; further: on the % scale 0 is the no-effect control and ±100 the full control effect; nearly all actives have a fitted effect of over 50% in size
Summary of the method: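 After 18 h compound exposure at 37 C, parental HEK293 cells (2,000/well) are lysed with CellTiter-Glo and luminescence is read following 30 min at room temperature.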

[20] = qHTS assay for cell viability of the p53RE-bla HCT-116 cell line (AID 743292); conditions: p53RE-bla HCT-116 viability, ATP luminescence, 16 h; series mostly up to 95 µM; further: on the % scale 0 is the no-effect control and ±100 the full control effect; nearly all actives have a fitted effect of over 55% in size
Summary of the method: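 Viability of compound-treated p53RE-bla HCT-116 cells is taken from ATP-dependent luciferase luminescence. Treatment lasts 16 h at 37 C after a 5 h settling period; detection follows 30 min at room temperature.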

Sequence of Peroxisome proliferator-activated receptor alpha (Homo sapiens) (Q07869 whole entry, looked up): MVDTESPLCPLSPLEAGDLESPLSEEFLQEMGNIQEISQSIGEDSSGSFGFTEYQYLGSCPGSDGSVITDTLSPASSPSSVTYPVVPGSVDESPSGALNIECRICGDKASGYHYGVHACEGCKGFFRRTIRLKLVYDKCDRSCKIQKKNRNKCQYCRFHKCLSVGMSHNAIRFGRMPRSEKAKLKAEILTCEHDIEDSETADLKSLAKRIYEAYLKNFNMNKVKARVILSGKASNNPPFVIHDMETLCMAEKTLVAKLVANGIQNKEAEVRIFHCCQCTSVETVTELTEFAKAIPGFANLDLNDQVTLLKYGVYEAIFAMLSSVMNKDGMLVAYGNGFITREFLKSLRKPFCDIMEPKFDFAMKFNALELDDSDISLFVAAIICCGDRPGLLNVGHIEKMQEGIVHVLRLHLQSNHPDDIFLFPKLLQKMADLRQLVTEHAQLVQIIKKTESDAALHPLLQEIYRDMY

CN(C)c1ccc(Cc2ccc(N(C)C)cc2)cc1
inactive: Potency [1] > 92 µM | Potency [2] | Potency [3] | Potency [4] | Potency [5] | outcome [6] | outcome [7] | outcome [8] | Potency [9] | caspase-3 activation [10] 2.63% | outcome [11] | Potency [12] | Potency [13] | Potency [14] | Potency [15] | Potency [16] | max response [17] 1.98% and -1.9% | max response [18] -17.1% and 8.5% | max response [19] -15.2% and -24.3% | Potency [20]

Nc1ccc(N=Nc2ccccc2)c(N)c1
inactive: Potency [1] > 92 µM | Potency [2] | Potency [3] | Potency [4] | Potency [5] | outcome [6] | outcome [7] | outcome [8] | Potency [9] | caspase-3 activation [10] -11.8% | outcome [11] | Potency [12] | Potency [13] | Potency [14] | Potency [15] | Potency [16] | max response [17] -3.41% | max response [18] -16.9% | max response [19] -22.9% | Potency [20]

Brc1ccc(-c2ccccc2)cc1
inactive: Potency [1] > 92 µM | Potency [2] | Potency [3] | Potency [4] | Potency [5] | outcome [6] | outcome [7] | outcome [8] | Potency [9] | caspase-3 activation [10] -0.717% | outcome [11] | Potency [12] | Potency [13] | Potency [14] | Potency [15] | Potency [16] | max response [17] -2.37% | max response [18] -10.1% | Potency [20]

Cc1c(N)cccc1Cl
inactive: Potency [1] > 92 µM | Potency [2] | Potency [3] | Potency [4] | Potency [5] | outcome [6] | outcome [7] | outcome [8] | Potency [9] | caspase-3 activation [10] 0.378% | outcome [11] | Potency [12] | Potency [13] | Potency [14] | Potency [15] | Potency [16] | max response [17] -2.61% | max response [18] -6.28% | max response [19] 0.674% | Potency [20]

C/C(Cl)=C/CCl
inactive: Potency [1] > 92 µM | Potency [2] | Potency [3] | Potency [4] | Potency [5] | outcome [6] | outcome [7] | outcome [8] | Potency [9] | caspase-3 activation [10] -0.884% | outcome [11] | Potency [12] | Potency [13] | Potency [14] | Potency [15] | Potency [16] | max response [17] -4.68% | max response [18] 5.48% | max response [19] -11.4% | Potency [20]

CC(=O)OCc1ccc2c(c1)OCO2
inactive: Potency [1] > 92 µM | Potency [2] | Potency [3] | Potency [4] | Potency [5] | outcome [6] | outcome [7] | outcome [8] | Potency [9] | caspase-3 activation [10] -3.09% | outcome [11] | Potency [12] | Potency [13] | Potency [14] | Potency [15] | Potency [16] | max response [17] -4.72% | max response [18] -6.13% | max response [19] -6.03% | Potency [20]

— PubChem BioAssay (NCATS)
